Among the test systems are DU-145 prostate; K-562 leukemia; MALME-3M melanoma; MDA-MB-231 breast; RXF 393 renal; SF-268 CNS; SF-295 CNS; SF-539 CNS; UACC-257 melanoma; M14 melanoma; HCT-15 colon; HT29 colon; SNB-19 CNS; U251 CNS; PC-3 prostate; SK-MEL-5 melanoma; UACC-62 melanoma; LOX IMVI melanoma; SK-MEL-28 melanoma; SNB-75 CNS.
Assay in all cases: NCI-60 one-dose screen, 48 h (100 = growth as untreated, 0 = no growth, -100 = all killed)
Holding throughout (settings): 10 µM unless noted

About 83,000 compounds went through this panel and 20% of them were active in at least one assay; those are over-represented in the sample as a whole.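 Method: cells in 96-well plates; compound added at one concentration; 48 h incubation; percent growth measured; values under 10 scored active.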 A number with no mark means an inactive call. Calls of active or inactive are those of the source.

In the case of `Cc1ccc(NC(=O)c2nc(S(C)(=O)=O)oc2-c2ccc(F)cc2)cc1Nc1ccc2ncn(C)c(=O)c2c1`, the growth with DU-145 prostate is 57.8%; in the assay with K-562 leukemia, -22.8% (active); in the assay with MALME-3M melanoma, 23.7%; with MDA-MB-231 breast, 31%; with RXF 393 renal, 45%; in the assay with SF-268 CNS, 68.3%. Further, the growth in the assay on SF-295 CNS was 98.8%; with SF-539 CNS, 95.3%; in the assay with UACC-257 melanoma, 82.5%; with M14 melanoma, 39.4%; with HCT-15 colon, 3.34% (active); with HT29 colon it was 15.8%. In addition, the growth in the assay with SNB-19 CNS was 126%; in the assay with U251 CNS, 69.7%; with PC-3 prostate, 88.6%; in the assay with SK-MEL-5 melanoma, 78.9%; with UACC-62 melanoma, 85.8%; in the assay with LOX IMVI melanoma, -71.5% (active). The growth in the assay on SK-MEL-28 melanoma was 82.1%.
On to `Nc1ccc(N(O)/C=C2\C=CC=CC2=O)cc1N`, for which the growth with DU-145 prostate is 121%; in the assay with K-562 leukemia, 93.5%; in the assay with MALME-3M melanoma it was 101%; with MDA-MB-231 breast, 85.9%; with RXF 393 renal it was 98.2%; in the assay on SF-268 CNS it was 107%. In addition, the growth in the assay on SF-295 CNS was 112%; in the assay on SF-539 CNS, 101%; in the assay with UACC-257 melanoma, 98.7%; in the assay with M14 melanoma, 101%; in the assay with HCT-15 colon it was 87%; in the assay on SNB-75 CNS it was 104%. For the same molecule, the growth with SNB-19 CNS is 102%; in the assay on U251 CNS, 94.1%; in the assay on PC-3 prostate it was 69.6%; in the assay on SK-MEL-5 melanoma it was 76.3%; with UACC-62 melanoma it was 66.1%; in the assay with LOX IMVI melanoma, 48.8%.
Consider `CC(=O)N(C)c1ccc(Nc2cc(C)[nH]c3ccc4ncnc4c23)cc1`, for which the growth with DU-145 prostate was 46.5%; in the assay on K-562 leukemia, 29.5%; in the assay with MALME-3M melanoma it was 82.4%; in the assay on MDA-MB-231 breast it was 87.7%; in the assay with RXF 393 renal, 41.7%; in the assay with SF-268 CNS it was 55%. Further, the growth is 76.5% in the assay on SF-295 CNS; 40.7% with SF-539 CNS; 48.2% with UACC-257 melanoma; 76.9% with M14 melanoma; 82.5% in the assay on HCT-15 colon; 55% in the assay on SNB-75 CNS. Besides, the growth is 58.7% in the assay on SNB-19 CNS; 49.9% with U251 CNS; 50.5% in the assay with PC-3 prostate; 51.4% with SK-MEL-5 melanoma; 62.7% in the assay on UACC-62 melanoma; 36.1% with LOX IMVI melanoma.
Regarding `FC1(F)CCN(Cc2c[nH]c3cc(Cl)ccc23)C[C@H]1CCc1ccccc1`, the growth with DU-145 prostate is 65%; with K-562 leukemia, 31.4%; with MALME-3M melanoma, 77.1%; in the assay with MDA-MB-231 breast, 68.9%; in the assay with RXF 393 renal, 64.3%; in the assay with SF-268 CNS, 72.1%. Also, the growth with SF-295 CNS was 54.5%; with SF-539 CNS, 88.6%; in the assay with UACC-257 melanoma, 53.2%; in the assay with M14 melanoma it was 60%; with HCT-15 colon, 51%; with SNB-75 CNS it was 40.8%. Besides, the growth is 68% with SNB-19 CNS; 44.5% in the assay on U251 CNS; 53.3% with PC-3 prostate; 62.7% in the assay with SK-MEL-5 melanoma; 59.9% with UACC-62 melanoma; 46.9% in the assay on LOX IMVI melanoma.
For the molecule `COc1ccc(/C=C2\Cc3c(Br)cccc3C2=O)c(OC)c1`, the growth is 87.4% in the assay on DU-145 prostate; 64% with K-562 leukemia; 60.2% in the assay on MALME-3M melanoma; 58% in the assay on MDA-MB-231 breast; 80.9% in the assay with RXF 393 renal; 73.6% in the assay with SF-268 CNS. Moreover, the growth in the assay with SF-295 CNS was 67.5%; in the assay on SF-539 CNS it was 73.4%; in the assay on UACC-257 melanoma, 98.2%; with M14 melanoma it was 47%; in the assay on HCT-15 colon, 51.1%; in the assay on SNB-75 CNS, 70.7%. Also, the growth is 53.3% with SNB-19 CNS; 55.6% in the assay with U251 CNS; 81.1% with PC-3 prostate; 47.9% with SK-MEL-5 melanoma; 38.9% with UACC-62 melanoma; 59.9% in the assay on LOX IMVI melanoma. The growth in the assay with SK-MEL-28 melanoma is 64.3%.
Turning to `Cc1ccc(-c2nc3ccccc3c(=O)n2/N=C/c2cccc3ccccc23)cc1`, the growth in the assay with DU-145 prostate was 96.9%; in the assay on K-562 leukemia, 65.5%; with MALME-3M melanoma, 68.6%; in the assay with MDA-MB-231 breast, 66.8%; with RXF 393 renal, 91.8%; in the assay on SF-268 CNS, 74.1%. Also, the growth is 66.8% in the assay on SF-295 CNS; 96.5% in the assay with SF-539 CNS; 86.4% with UACC-257 melanoma; 67.5% with M14 melanoma; 74.3% in the assay on HCT-15 colon; 74.3% in the assay with SNB-75 CNS. Besides, the growth with SNB-19 CNS was 94.4%; with U251 CNS, 77%; with PC-3 prostate it was 63.3%; with SK-MEL-5 melanoma, 75.5%; in the assay on UACC-62 melanoma it was 69.4%; with LOX IMVI melanoma, 63.4%. Also, the growth in the assay on SK-MEL-28 melanoma was 85.6%.
On to `CC(=O)OC1Oc2cc(C)c(C)cc2-c2oc(=O)c(-c3cc4ccccc4oc3=O)cc21` (stereo not drawn), for which the growth in the assay with DU-145 prostate is 89.7%; in the assay with K-562 leukemia, 106%; in the assay with MALME-3M melanoma, 107%; in the assay with MDA-MB-231 breast, 92.4%; in the assay on RXF 393 renal, -1.16% (active); in the assay on SF-268 CNS it was 61.3%. The growth is 76% with SF-295 CNS; 88.4% in the assay on SF-539 CNS; 117% with UACC-257 melanoma; 96.3% in the assay on M14 melanoma; 117% in the assay on HCT-15 colon; 110% with HT29 colon. Besides, the growth was 116% in the assay with SNB-19 CNS; 66.6% with U251 CNS; 91.9% in the assay on PC-3 prostate; 115% in the assay on SK-MEL-5 melanoma; 102% with UACC-62 melanoma; 84.7% with LOX IMVI melanoma. The growth in the assay with SK-MEL-28 melanoma is 152%.
As to `CNC(=O)c1ccccc1Sc1ccc2c(/C=C/c3ccccn3)n[nH]c2c1`, the growth is 47.5% in the assay with DU-145 prostate; 6.57% (active) in the assay on K-562 leukemia; 37.2% in the assay with MALME-3M melanoma; 39.7% in the assay on MDA-MB-231 breast; 2.21% (active) in the assay with RXF 393 renal; 41.9% in the assay on SF-268 CNS. The growth with SF-295 CNS was 40%; with SF-539 CNS it was 3.31% (active); in the assay with UACC-257 melanoma it was 31.5%; in the assay with M14 melanoma it was 16.9%; with HCT-15 colon, 33.9%; in the assay with HT29 colon, 25.2%. The growth was 50.2% in the assay on SNB-19 CNS; 40.1% in the assay on U251 CNS; 28.1% with PC-3 prostate; 11.2% in the assay with SK-MEL-5 melanoma; 13% with UACC-62 melanoma; 8.31% (active) with LOX IMVI melanoma. Moreover, the growth in the assay on SK-MEL-28 melanoma was 40.7%.
As for `O=C(Nc1ccc(Oc2ccc(NC(=O)Nc3ccccc3Cl)cc2)cc1)Nc1ccccc1Cl`, the growth was 24.2% in the assay on DU-145 prostate; 33.6% with K-562 leukemia; 66.7% in the assay with MALME-3M melanoma; 72.3% in the assay on MDA-MB-231 breast; -15.8% (active) with RXF 393 renal; 40.3% with SF-268 CNS. For the same molecule, the growth with SF-295 CNS is 71.2%; in the assay on SF-539 CNS, 62.8%; in the assay with UACC-257 melanoma, 60.5%; with M14 melanoma, 65%; in the assay with HCT-15 colon, 38.9%; with SNB-75 CNS, 58.2%. Besides, the growth was 115% in the assay with SNB-19 CNS; 24.6% with U251 CNS; 1.99% (active) with PC-3 prostate; 62.5% in the assay with SK-MEL-5 melanoma; 45.9% in the assay with UACC-62 melanoma; 48.5% in the assay with LOX IMVI melanoma. Also, in the assay on SK-MEL-28 melanoma, the growth is -17.7% (active).
